Growth data for 9 molecules are collected here from PubChem BioAssay (NCI).

Experiment in all cases: NCI-60 one-dose screen, 48 h (100 = growth as untreated, 0 = no growth, -100 = all killed)
Holding throughout (details): 10 µM unless noted

The subject of assay [1] is NCI-H23 lung.
In assay [2] the test system is NCI-H226 lung.
The subject of assay [3] is NCI-H322M lung.
Assay [4] concerns HOP-62 NSCLC.
The subject of assay [5] is NCI-H460 lung.
Assay [6] concerns NCI-H522 lung.
Assay [7] concerns A549/ATCC NSCLC.
Assay [8] relates to 786-0 renal.
For assay [9], the system named is MALME-3M melanoma.
Assay [10] concerns MDA-MB-231 breast.
Assay [11] concerns RXF 393 renal.
Assay [12] concerns SF-268 CNS.
Assay [13] concerns SF-295 CNS.
Assay [14] concerns SF-539 CNS.
Assay [15] concerns UACC-257 melanoma.
For assay [16], the system named is M14 melanoma.
The subject of assay [17] is HCT-15 colon.
Assay [18] deals with COLO 205 colon.
The subject of assay [19] is DU-145 prostate.
In assay [20] the test system is K-562 leukemia.

About 83,000 compounds went through this panel and 20% of them were active in at least one assay; those are over-represented in the sample as a whole.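 Assay: single dose, 48 h. Readout: percent growth (0 = no net growth; negative = cell death). Active: <10.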 A number with no mark means an inactive call. Activity calls are given as the source filed them.

As to `COc1ccc(-n2nc3c(c2-c2ccc(OC)c(OC)c2)-c2oncc2CC3)cc1`, the growth in assay [1] was 93.3%; in assay [2], 106%; in assay [3], 97.7%; in assay [4], 94.1%; in assay [5] it was 90.3%; in assay [6], 18.1%. The growth is 82.5% in assay [7]; 78% in assay [8]; 100% in assay [9]; 80% in assay [10]; 83.8% in assay [11]; 84% in assay [12]. Also, the growth in assay [13] is 84%; in assay [14] it was 114%; in assay [15], 110%; in assay [16], 93.6%; in assay [17], 55.9%.

Turning to `ClC1=C(Cl)C(Cl)=C(Cl)C1=Cc1ccc(Cl)cc1`, the growth was 33.1% in assay [1]; 87.7% in [2]; 107% in assay [3]; 47.4% in assay [4]; -63.4% (active) in assay [5]; 27.5% in [6]. Moreover, the growth in [8] is -43% (active); in [18], 13.5%; in assay [19] it was -75.4% (active); in [20] it was -0.422% (active); in assay [9] it was -2.75% (active); in assay [10], 14.3%. The growth in assay [11] was 20.5%; in assay [12] it was -69.3% (active); in assay [13] it was 34.2%; in assay [14] it was 91.2%; in [16], -47.6% (active); in assay [17], 66.5%.

`COc1ccc(/C=N/NC(=O)c2ccc(S(C)(=O)=O)cc2)cc1OC`: the growth in [1] was 102%; in [2], 93.5%; in [3], 92.1%; in assay [4], 97.2%; in [5] it was 109%; in [6] it was 84.4%. In addition, the growth in assay [8] is 99.5%; in [18], 107%; in assay [19], 99.8%; in assay [20], 80.9%; in assay [9], 107%; in assay [10], 106%. In addition, the growth in assay [11] is 104%; in assay [12], 102%; in assay [13], 100%; in [14], 105%; in assay [16], 99.4%; in [17] it was 102%.

In the case of `Cn1cc(-c2csc(-c3c[nH]c4ncccc34)n2)c2cc(F)cnc21`, the growth is 74% in [1]; 73.5% in assay [2]; 70.7% in assay [3]; 79.5% in assay [4]; 61.3% in [5]; 86.8% in assay [6]. Further, the growth in [7] is 85.3%; in [8], 90.5%; in assay [9] it was 95.5%; in assay [10], 57%; in [11], 59.8%; in [12], 91.7%. Moreover, the growth is 74.3% in [13]; 90.9% in assay [14]; 96.2% in assay [15]; 58.7% in assay [16]; 61.3% in [17].

As for `CN1CCN(Cc2ccc(NC(=O)c3[nH]ncc3Nc3ccnc4ccnn34)cc2)CC1`, the growth in assay [1] is 62.3%; in assay [2], 65.7%; in [3] it was 79.6%; in assay [4], 93.5%; in assay [5], 63.7%; in assay [6] it was 55.7%. Besides, the growth in assay [7] was 81.3%; in assay [18] it was 39.5%; in assay [19], 47.4%; in [20], 34.9%; in [9], 58.9%; in assay [10], 99.9%. Also, the growth is 51.5% in [11]; 63.7% in [12]; 88.7% in assay [13]; 40.9% in assay [14]; 77.9% in [15]; 57.1% in assay [16]. Also, the growth in [17] is 98%.

In the case of `CCC1=C(c2ccc(OC)cc2)C(C)Oc2cc(OC(C)=O)ccc21` (configuration not stated), the growth in [1] is 82%; in [2] it was 83.1%; in assay [3], 116%; in assay [4], 99.7%; in assay [5], 93%; in [6] it was 78.8%. Also, the growth is 101% in assay [8]; 103% in assay [18]; 102% in assay [19]; 50.2% in assay [20]; 98% in [9]; 90.4% in assay [10]. Also, the growth was 85.3% in [11]; 86.9% in assay [12]; 99.4% in assay [13]; 84.3% in assay [14]; 83.4% in assay [16]; 85.5% in assay [17].

In the case of `O=C(NN(C(=O)c1ccccc1)c1cccs1)c1ccccc1`, the growth in assay [1] is 103%; in [2], 99.8%; in assay [3] it was 94%; in [4] it was 97%; in [5] it was 116%; in assay [6] it was 91.3%. The growth in assay [8] is 100%; in [18], 106%; in [19], 123%; in [20] it was 109%; in [9] it was 97.3%; in assay [10] it was 93.4%. Further, the growth was 115% in [11]; 112% in [12]; 116% in assay [13]; 110% in assay [14]; 139% in [15]; 101% in assay [16]. Also, in assay [17], the growth is 101%.

With `C=Cc1nn2c(CCC(=O)c3nc4ccccc4[nH]3)nnc2s1`, the growth was 99.4% in assay [1]; 97.5% in [2]; 94% in [3]; 97.9% in assay [4]; 105% in assay [5]; 102% in assay [6]. Besides, the growth was 105% in [7]; 97.5% in assay [8]; 108% in assay [9]; 101% in assay [10]; 106% in assay [11]; 101% in assay [12]. The growth in assay [13] was 99.7%; in assay [14], 113%; in assay [15] it was 110%; in assay [16], 92.9%; in [17], 101%.

Take `C[N+]1(CCc2ccccc2)CCC(CCC2CC[N+](C)(CCc3ccccc3)CC2)CC1` (configuration not stated): the growth in [1] was 87.4%; in assay [2], 92.1%; in [3] it was 120%; in assay [4], 66.9%; in assay [5] it was 103%; in [6] it was 98.8%. For the same molecule, the growth in assay [8] is 110%; in assay [18] it was 104%; in assay [19], 117%; in assay [20] it was 129%; in [9], 118%; in assay [10], 101%. Also, the growth in assay [11] is 105%; in assay [12] it was 102%; in assay [13], 97.1%; in [14], 106%; in assay [15], 110%; in assay [16], 103%. For the same molecule, the growth in [17] was 104%.
